Results filed as inconclusive are left out. The source made the active and inactive calls. Calls follow the shape of the dose curve; as a rule, active = well fitted inhibition curve with a large enough effect; inconclusive = small, poorly fitted or top-dose-only effect; inactive = flat fitted curve, though single readings scatter.
Legend:
Assay in all cases: qHTS profiling for inhibitors of Plasmodium falciparum proliferation (AID 504749); also: nearly all actives have a fitted effect of over 60% in size
CP252 = details: P. falciparum in erythrocytes, SYBR Green DNA, 72 h; series mostly up to 12.8 µM
Procedure, shortened: (§1)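 Parasite proliferation within erythrocytes, 72 h exposure. Endpoint: SYBR Green I fluorescence after overnight lysis at room temperature. Controls: 0.29 uM artemisinin, DMSO.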

CP256 = details: P. falciparum in erythrocytes, SYBR Green DNA, 72 h; series mostly up to 28.7 µM
Procedure, shortened: as §1

CP260 = details: P. falciparum in erythrocytes, SYBR Green DNA, 72 h; series mostly up to 28.7 µM
Procedure, shortened: as §1

CP265 = details: P. falciparum in erythrocytes, SYBR Green DNA, 72 h; series mostly up to 12.8 µM
Procedure, shortened: as §1

CP266 = details: P. falciparum in erythrocytes, SYBR Green DNA, 72 h; series mostly up to 12.8 µM
Procedure, shortened: as §1

CP268 = details: P. falciparum in erythrocytes, SYBR Green DNA, 72 h; series mostly up to 28.7 µM
Procedure, shortened: as §1

CP269 = details: P. falciparum in erythrocytes, SYBR Green DNA, 72 h; series mostly up to 28.7 µM
Procedure, shortened: as §1

CP286 = details: P. falciparum in erythrocytes, SYBR Green DNA, 72 h; series mostly up to 28.7 µM
Procedure, shortened: as §1

CP291 = details: P. falciparum in erythrocytes, SYBR Green DNA, 72 h; series mostly up to 28.7 µM
Procedure, shortened: as §1

CP297 = details: P. falciparum in erythrocytes, SYBR Green DNA, 72 h; series mostly up to 28.7 µM
Procedure, shortened: as §1

CP305 = details: P. falciparum in erythrocytes, SYBR Green DNA, 72 h; series mostly up to 28.7 µM
Procedure, shortened: as §1

CP315 = details: P. falciparum in erythrocytes, SYBR Green DNA, 72 h; series mostly up to 28.7 µM
Procedure, shortened: as §1

CP325 = details: P. falciparum in erythrocytes, SYBR Green DNA, 72 h; series mostly up to 28.7 µM
Procedure, shortened: as §1

CP329 = details: P. falciparum in erythrocytes, SYBR Green DNA, 72 h; series mostly up to 28.7 µM
Procedure, shortened: as §1

DIV14 = details: P. falciparum in erythrocytes, SYBR Green DNA, 72 h; series mostly up to 28.7 µM
Procedure, shortened: as §1

DIV17 = details: P. falciparum in erythrocytes, SYBR Green DNA, 72 h; series mostly up to 28.7 µM
Procedure, shortened: as §1

DIV30 = details: P. falciparum in erythrocytes, SYBR Green DNA, 72 h; series mostly up to 28.7 µM
Procedure, shortened: as §1

Dd2 = details: P. falciparum in erythrocytes, SYBR Green DNA, 72 h; series mostly up to 28.7 µM
Procedure, shortened: as §1

ECU = details: P. falciparum in erythrocytes, SYBR Green DNA, 72 h; series mostly up to 28.7 µM
Procedure, shortened: as §1

FAB9 = details: P. falciparum in erythrocytes, SYBR Green DNA, 72 h; series mostly up to 28.7 µM
Procedure, shortened: as §1

GB4 = details: P. falciparum in erythrocytes, SYBR Green DNA, 72 h; series mostly up to 28.7 µM
Procedure, shortened: as §1

HB3 = details: P. falciparum in erythrocytes, SYBR Green DNA, 72 h; series mostly up to 28.7 µM
Procedure, shortened: as §1

ICS = details: P. falciparum in erythrocytes, SYBR Green DNA, 72 h; series mostly up to 28.7 µM
Procedure, shortened: as §1

N140 = details: P. falciparum in erythrocytes, SYBR Green DNA, 72 h; series mostly up to 28.7 µM
Procedure, shortened: as §1

P93_24 = details: P. falciparum in erythrocytes, SYBR Green DNA, 72 h; series mostly up to 28.7 µM
Procedure, shortened: as §1

P94_40 = details: P. falciparum in erythrocytes, SYBR Green DNA, 72 h; series mostly up to 28.7 µM
Procedure, shortened: as §1

PAD = details: P. falciparum in erythrocytes, SYBR Green DNA, 72 h; series mostly up to 28.7 µM
Procedure, shortened: as §1

PC15 = details: P. falciparum in erythrocytes, SYBR Green DNA, 72 h; series mostly up to 28.7 µM
Procedure, shortened: as §1

PC26 = details: P. falciparum in erythrocytes, SYBR Green DNA, 72 h; series mostly up to 28.7 µM
Procedure, shortened: as §1

PC49 = details: P. falciparum in erythrocytes, SYBR Green DNA, 72 h; series mostly up to 28.7 µM
Procedure, shortened: as §1

SC27B = details: P. falciparum in erythrocytes, SYBR Green DNA, 72 h; series mostly up to 28.7 µM
Procedure, shortened: as §1

TAB109 = details: P. falciparum in erythrocytes, SYBR Green DNA, 72 h; series mostly up to 12.8 µM
Procedure, shortened: as §1

TAB113 = details: P. falciparum in erythrocytes, SYBR Green DNA, 72 h; series mostly up to 28.7 µM
Procedure, shortened: as §1

TAB165 = details: P. falciparum in erythrocytes, SYBR Green DNA, 72 h; series mostly up to 28.7 µM
Procedure, shortened: as §1

W2 = details: P. falciparum in erythrocytes, SYBR Green DNA, 72 h; series mostly up to 12.8 µM
Procedure, shortened: as §1

Measured: Potency
Potency is read from the fitted curve at half-maximal effect.

CO[C@@H](COC(N)=O)C1=C(N2CC2)C(=O)C(C)=C(N2CC2)C1=O
active: CP252 0.794 µM | CP256 1.41 µM | CP260 1 µM | CP265 0.708 µM | CP266 3.79 µM | CP268 3.01 µM | CP269 0.953 µM | CP286 1.12 µM | CP291 1.35 µM | CP297 1.69 µM | CP305 1.9 µM | CP315 3.38 µM | CP325 3.01 µM | CP329 1.51 µM | DIV14 1.51 µM | DIV17 1.9 µM | DIV30 3.01 µM | Dd2 0.891 µM | ECU 2 µM | FAB9 7.94 µM | GB4 1.51 µM | HB3 2 µM | ICS 1 µM | N140 1.26 µM | P93_24 1.12 µM | P94_40 1.12 µM | PAD 1.26 µM | PC15 2.82 µM | PC26 1.9 µM | SC27B 1.26 µM | TAB109 1.12 µM | TAB113 1.26 µM | TAB165 0.708 µM | W2 0.301 µM
inactive: PC49
